Pf Dd2 growth: Plasmodium falciparum Dd2 growth inhibition; P. falciparum Dd2 growth, SYBR Green, 72 h; Potency, µM (titrated, usually from 28.9 µM), inactives show top-dose activity, negative = inhibition, usual class: inhibitors; hit rate 4.3% among 120,000; AID 1347417; active means well fitted inhibition curve with a large enough effect;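 further: plate controls were DMSO vehicle for no effect and reference drug for full effect; nearly all actives have a fitted effect of over 65% in size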
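Infected erythrocytes (Dd2, 0.3% parasitemia, 2.5% hematocrit final) are added to compound in RPMI-1640/Albumax II medium, grown 72 h at 37C in low oxygen, then lysed with saponin/Triton-X containing SYBR Green and read by fluorescence.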
Starred values were filed as active, the others as inactive; i = inactive; [ ] = another dose, or the depositor's remark. Only a selection was taken, and hits are over-represented in it overall. Potency means the concentration at half of the fitted maximal effect.

SMILES	Pf Dd2 growth
Cc1cccc(C)c1NC(=O)N1CCC(n2cc(-c3cccnc3)nn2)CC1	-5%
C[C@@H](NC(=O)[C@@H]1C[C@@H](NS(=O)(=O)c2cn(C)cn2)CCN1C(=O)c1ccco1)C(N)=O	17%
COCCOC1CCOC2(CCN(C(=O)c3cc(-c4ccc(F)cc4)n[nH]3)CC2)C1 (stereo not drawn)	11µM*
COc1ccc2c(CNC3CCCCCC3)c(C(=O)O)n(Cc3cccc(F)c3)c2c1	-8%
O=C(O)c1ccc(CN2CCOC[C@H]2c2ncc(-c3cccnc3)[nH]2)cc1	16%[44.1 µM]
CC1Oc2ccc(NC(=O)c3ccc4c(c3)OCO4)cc2CN(Cc2ccccc2)C1=O (stereo not drawn)	-21%
CCC(Cn1ccnc1-c1ccc(SC)cc1)N1CCN(C)CC1 (stereo not drawn)	-14%
Cc1cn2nc(C(=O)NCCc3cccs3)cc2c(N2CCCC2)n1	7.1µM*
COc1cccc(CN2CC[C@H]3COC(=O)N3c3ccc(OC)cc3C2)c1	11%[44.1 µM]
O=C(NC(=O)c1ccccc1)Nc1ccc(-c2cc(C(F)(F)F)nn2-c2ccccc2)cc1	i
O=C(NC1CC1)c1ccccc1OCC1CCCN(Cc2ccc3c(c2)CCO3)C1 (stereo not drawn)	i
CC(C)c1nnc(C2CN(C(=O)CCN3CCOCC3)CC23CCOCC3)o1 (stereo not drawn)	12%
Cc1nc(N2CCC(NC(=O)c3ccccc3Cl)CC2)cc(C(F)(F)F)n1	i
O=C(Nc1ccc2oc(-c3cccnc3)nc2c1)c1cccc(Br)c1	54%
C[S+](=O)([O-])N1CCC2(C1)N=C(c1ccncc1)C(=O)N2 (stereo not drawn)	5%[44.1 µM]
CNc1cc(C)nc(N2CC[C@H](N3CCOCC3)[C@H](CCC(=O)O)C2)n1	i
Cc1noc(CC2CCN(C(=O)c3cccc(-n4cnnc4)c3)CC2)n1	-2%
Cc1cc(NC(=O)N(C)CC2CCOCC2)ccc1Br	-12%
CO[C@H]1[C@H](NC(=O)c2cc(C)ccc2C)c2ccccc2C12CCNCC2	-15%
Cn1cc(CCCC(=O)Nc2ccc3c(c2)C(=O)N2CCC[C@H]2C(=O)N3)c2ccccc21	i
COCCN1C(=O)c2[nH]nc(-c3cc(C)ccc3O)c2C1c1ccc(C(C)C)cc1 (stereo not drawn)	8.9µM*
CCn1c(C)c(C)c2cc(C(=O)NCc3ccc(F)cc3)ccc21	i
CC(C)Cc1cnc(C2CCCN(C(=O)OC(C)(C)C)C2)[nH]1 (stereo not drawn)	7.1µM*
CC(C)c1nc2c(c(-c3ccc(O)cc3)n1)CN(C(=O)c1ccccc1)CC2	-13%
COc1ccccc1C1C=C(c2ccc(Cl)cc2)Nc2nc(-c3ccc(Cl)cc3)nn21 (stereo not drawn)	2.8µM*
SMILES	Pf Dd2 growth
CCCCC(Sc1nc2cc3c(cc2c(=O)n1CCCC(=O)NCc1ccc(OC)cc1)OCO3)C(=O)OCC (stereo not drawn)	7.9µM*
CN1Cc2ccc(NCc3ccccc3)nc2C(C)(C(=O)NCCc2cnc[nH]2)C1 (stereo not drawn)	i
Cn1c(CN2CCCN(S(=O)(=O)N3CCCC3)CC2)nnc1C1CC(N)C1 (stereo not drawn)	-8%
Cc1cc(C(=O)N[C@H]2[C@H](O)[C@H](O)C[C@@H]2c2ccc(N3CCOCC3)nc2)nn1C	-2%[44.1 µM]
Cc1ccccc1-n1c(/C=C/c2c(C)[nH]c3ccccc23)nc2ccccc2c1=O	3.2µM*
COC(=O)Cc1c(C)c2ccc3c(c2oc1=O)CN(Cc1ccc(Cl)cc1)CO3	7.1µM*
Cc1cccc(C)c1NC(=O)CSc1nc(-c2ccccc2)nc2c1Cc1c(CO)cnc(C)c1O2	12%
O=C(c1ccc(-c2ncc3cnc(-c4ccccc4)cn23)cc1)N1CCS(=O)(=O)CC1	i
CCCCN1C(=O)CC[C@H]2CN(C(=O)Cc3c[nH]c(=O)n(C)c3=O)CC[C@H]21	1%
CSc1cccc(NC(=O)N[C@H]2CCN(C(=O)C=C(C)C)[C@@H]2C(=O)N[C@@H](Cc2cccs2)C(N)=O)c1	i
Cc1ccccc1-c1cc(O)c2c(c1)CN(Cc1ccoc1)CCO2	11µM*
CCOC(=O)CNC(=O)c1cc(-c2ccc[nH]2)n[nH]1	52%
COc1cccc(N2CC3(C2)CN(c2ccccc2)C(=O)O3)c1	1%[44.1 µM]
Cc1ccc(C(=O)NCC(c2ccc3c(c2)OCO3)N2CCN(c3ccc(F)cc3)CC2)cc1 (stereo not drawn)	13µM*
COc1ccc(Nc2nc(-c3ccccc3)c3cc(Br)ccc3n2)cc1	-18%
Cc1ccc(C(=O)N2CCC(n3cc(-c4nc(C5CC5)no4)nn3)C2)s1 (stereo not drawn)	10µM*
O=C(Nc1cccc2ccccc12)N[C@H]1CO[C@H]2[C@@H]1OC[C@@H]2n1nnnc1Oc1ccc2c(c1)OCO2	i
Cc1ccc(C)c(N2CCN(C(=O)c3cn(CC(C)C)c(=O)c4c3c3ccccc3n4C)CC2)c1	2.5µM*
CC(C)CNC(=O)C(NC(=O)c1ccccc1Cl)C1CCN(C(=O)c2ccccc2F)CC1 (stereo not drawn)	i
CCCOc1ccc(CNC(=O)[C@H]2CCC[C@H]2NC(=O)c2ccncc2)cc1	-31%
CCS(=O)(=O)Nc1ccc(C2(C(=O)NCc3ccccc3)CCCCC2)cc1	i
CC(C)Nc1nc2c(-c3cccc(Br)c3)nnn2c2ccccc12	i
O[C@H]1CCCC[C@@H]1NC1CCN(c2nc3ccc(Cl)cc3s2)CC1	4µM*
O=C(Cn1ccnc1)N1CCC(N2C(=O)C3(CCCCC3)C2c2ccncc2)CC1 (stereo not drawn)	-11%
Cn1c(CCNC(=O)C2Cn3cccc3C(=O)N2)nc2ccccc21 (stereo not drawn)	13%
SMILES	Pf Dd2 growth
CCn1cc2nc(SCc3ccc(F)cc3)n(Cc3ccc(Cl)cc3)c(=O)c2n1	-4%
O=C(NCCc1noc(C2CC2)n1)c1n[nH]c2ccccc12	-16%
CN(C)C(=O)N1Cc2ccccc2OC2(CCN(C(=O)c3ccc(N)nc3)CC2)C1	11%
Cc1cccnc1C(=O)N[C@@H]1CN(Cc2ccccc2)C[C@H]1CN(C)C	0%
Cc1cc(C)c(S(=O)(=O)NCCn2c(C)cnc2C2CCC2)cc1C	3.5µM*
O=C(NC1C[C@H]2CC[C@@H](C1)N2C(=O)COc1ccccc1)c1ccncc1 (stereo partly drawn)	-10%
COC[C@@H]1CN(c2ncccn2)C[C@H]1C(=O)N(C)Cc1ccco1	-7%
CCC1CN(Cc2cn(Cc3ccccc3)nc2-c2cc3ccccc3o2)CCO1 (stereo not drawn)	10µM*
CN1C[C@H](O)C[C@H]1c1nnc2n1CCN(C(=O)Cc1cccc(F)c1)CC2	11%
COC(=O)c1c(NC(=O)COc2cc(C)ccc2C(C)C)sc2c1CCC(C)C2 (stereo not drawn)	24%
Cn1ccc(Nc2ccc3nnc(-c4ccccn4)n3n2)n1	29%[44.1 µM]
COc1ccccc1N1CCN(C(=O)C[C@@H]2O[C@H](CNS(=O)(=O)c3ccccc3)[C@@H](O)[C@H]2O)CC1	46%
COc1ccc(Cn2c(=O)[nH]c3cc(C(=O)N4CCN(c5cc(C)ccc5C)CC4)ccc3c2=O)cc1	i
CC(C)C1=NOC2(CCN([S+](=O)([O-])c3ccccc3)C2)C1 (stereo not drawn)	13%
Cc1nn(-c2ccccc2Cl)c(=O)n1CC(=O)NCCc1ccccn1	7%
COc1ccc(CCC(=O)N2CCCN(C)c3ccccc32)cc1	-15%
CN(C)C(=O)CN1CCCC(N2CCN(c3cccc(C(F)(F)F)c3)CC2)C1 (stereo not drawn)	-9%
COc1ccc(-c2[nH]ncc2CN2CCc3nc(N4CCN(C)CC4)[nH]c(=O)c3CC2)cc1	45%[5.79 µM]
Cc1noc(C)c1C(=O)N1CCC2(CC1)NCCc1c2[nH]c2ccccc12	-24%
O=C(NCc1cccnc1)c1nc(-c2ccccc2)cc2[nH]ccc12	i
Cc1ccc(-c2cc3c(ccn3C)c(C(=O)NCc3cccnc3)n2)cn1	i
CC(C)c1ccc(NC(=O)CSC2=Nc3ccccc3C3=NC(CC(=O)NCc4cccs4)C(=O)N23)cc1 (stereo not drawn)	12%
CC(C)c1nc2c(c(-c3ccc(O)cc3)n1)CN(Cc1ccccc1)CC2	-5%
Cc1cn2nc(C(=O)N3CCC(NC(=O)c4ccoc4)CC3)cc2c(=O)[nH]1	-4%

Screening results (PubChem)
